The values that follow come from PubChem BioAssay (Tox21).

Records with an inconclusive call do not appear. The source made the active and inactive calls. The call rests on the fitted dose curve; in most records, active means well fitted curve in the direction sought with a large enough effect in the repeat runs; inconclusive means weak or mixed curves; inactive means no such curve, though single readings can be large; an effect the other way counts as inactive or inconclusive.

Test [1] in a line: qHTS RealTime-Glo MT Cell Viability Assay in HEK293 cells - 0 hour (AID 1224880). Further: top concentration of the series differs between compounds; nearly all actives have a fitted effect of over 45% in size. An outline of the steps: (§1)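 HEK293 + NanoLuc + prosubstrate, 600 cells/well; 5 h, 37 C/5% CO2; compound 23 nL in DMSO by pintool; 37 C; luminescence read at 0, 8, 16, 24, 32 and 40 h time points.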
(qHTS replaces the single test concentration by a dilution series.)

Test [2] can be described thus: A CellTox Green Cytotoxicity Assay to monitor cytotoxicity in HEK293 cells - 32 hour (AID 1224881). Further: nearly all actives have a fitted effect of over 40% in size. Further: potency means the concentration at half of the fitted maximal effect. In short, it runs like this: (§2)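 Tox21 screen in HEK293: membrane-impermeant cyanine dye fluoresces on binding dead-cell DNA; compound pinned 5 h post-seeding, plates held at 37 C, signal read repeatedly through 40 h.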
Test [3] can be described thus: A CellTox Green Cytotoxicity Assay to monitor cytotoxicity in HepG2 cells - 0 hour (AID 1224882). Further: nearly all actives have a fitted effect of over 35% in size. In short, it runs like this: (§3)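 Measurements at 0, 8, 16, 24, 32 and 40 h of treatment captured CellTox Green fluorescence in HepG2 cells that had been co-plated with reagent and preincubated 5 h at 37 C/5% CO2.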
Test [4] can be described thus: A CellTox Green Cytotoxicity Assay to monitor cytotoxicity in HepG2 cells - 32 hour (AID 1224883). Further: nearly all actives have a fitted effect of over 50% in size. Further: potency means the concentration at half of the fitted maximal effect. In short, it runs like this: as §3
Test [5] in a line: A CellTox Green Cytotoxicity Assay to monitor cytotoxicity in HEK293 cells - 8 hour (AID 1224884). Further: nearly all actives have a fitted effect of over 35% in size. Further: potency means the concentration at half of the fitted maximal effect. An outline of the steps:
as §2

The nature of test [6]: qHTS RealTime-Glo MT Cell Viability Assay in HepG2 cells - 16 hour (AID 1224885). Further: nearly all actives have a fitted effect of over 50% in size. An outline of the steps: (§4)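 Tox21 10K library screened in qHTS format on HepG2 cells carrying RealTime-Glo reagents. Compounds were added after a 5 h preincubation, and the luminescent signal from continuous culture was measured repeatedly during 40 h treatment.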
Test [7] can be described thus: qHTS RealTime-Glo MT Cell Viability Assay in HEK293 cells - 24 hour (AID 1224886). Further: nearly all actives have a fitted effect of over 50% in size. Further: potency means the concentration at half of the fitted maximal effect. An outline of the steps:
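Luminescence generated by NanoLuc from substrate produced by living HEK293 cells served as the viability signal. Each value reflects the reading at its stated time point during continuous 40 h compound exposure at 37 C.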

Test [8] in a line: qHTS RealTime-Glo MT Cell Viability Assay in HEK293 cells - 8 hour (AID 1224887). Further: nearly all actives have a fitted effect of over 50% in size. Further: potency means the concentration at half of the fitted maximal effect. In short, it runs like this: as §1
The nature of test [9]: A CellTox Green Cytotoxicity Assay to monitor cytotoxicity in HEK293 cells - 16 hour (AID 1224888). Further: nearly all actives have a fitted effect of over 35% in size. Further: potency means the concentration at half of the fitted maximal effect. An outline of the steps:
as §2

Test [10] is described as follows: qHTS RealTime-Glo MT Cell Viability Assay in HepG2 cells - 0 hour (AID 1224889). Further: nearly all actives have a fitted effect of over 50% in size. An outline of the steps:
as §4

In the case of `C1COCO1`, the Potency result in test [1], in [2], in test [3], in test [4], in test [5] and in [6] was “inactive” in each case. Also, the Potency result in test [7], in test [8], in test [9] and in test [10] was “inactive” each time.

In the case of `O=C(O)c1cccnc1C(=O)O`, the Potency result in test [1], in [2], in [3], in test [4], in test [5] and in test [6] was “inactive” throughout. Besides, the Potency result in [7], in test [8], in test [9] and in test [10] was “inactive” each time.

Turning to `COC(=O)c1cc(Cl)ccc1NS(=O)(=O)C(F)(F)F`, the Potency result in test [1], in [2], in test [3], in test [4], in [5] and in test [6] was “inactive” each time. The Potency result in [7], in test [8] and in test [9] was “inactive” throughout.

In the case of `CCCc1c(OCCCOc2ccc(OCC(=O)O)cc2)ccc(C(C)=O)c1O`, the Potency result in test [1], in test [2], in test [3], in test [4], in test [5] and in [6] was “inactive” each time. In addition, the Potency result in test [7], in [8] and in test [9] was “inactive” throughout.

With `CCC(C)(O)CCC=C(C)C` (configuration not stated), the Potency result in [1], in test [2], in test [3], in test [4], in [5] and in test [6] was “inactive” throughout. Besides, the Potency entry in test [7], in test [8], in [9] and in [10] was “inactive” in each case.

As for `CCOC(=O)c1ccccc1OC`, the Potency result in test [1], in test [2], in test [3], in [4], in [5] and in test [6] was “inactive” in each case. Moreover, the Potency result in test [7], in [8] and in [9] was “inactive” throughout.

On to `CCC1(C)CC(=O)NC1=O` (configuration not stated), for which the Potency entry in test [1], in test [2], in test [3], in test [4], in [5] and in [6] was “inactive” throughout. Besides, the Potency result in test [7], in test [8], in [9] and in test [10] was “inactive” each time.

As for `C=CC(=C)CCCC(C)(C)OC(C)=O`, the Potency result in test [1], in test [2], in test [3], in [4], in test [5] and in test [6] was “inactive” throughout. Moreover, the Potency result in test [7], in test [8], in [9] and in test [10] was “inactive” each time.

For the compound `Nc1ccc(Cl)cc1[N+](=O)[O-]`, the Potency result in test [1], in test [2], in [3], in test [4], in [5] and in [6] was “inactive” each time. In addition, the Potency entry in [7], in test [8] and in test [9] was “inactive” each time.

As for `Nc1ccc(S(=O)(=O)O)cc1`, the Potency entry in [1], in [2], in test [3], in test [4], in [5] and in test [6] was “inactive” throughout. The Potency result in test [7], in test [8], in test [9] and in test [10] was “inactive” throughout.

For `CC(N)CN` (configuration not stated), the Potency result in test [1], in [2], in [3], in test [4], in test [5] and in test [6] was “inactive” in each case. In addition, the Potency entry in test [7], in test [8], in [9] and in test [10] was “inactive” in each case.

With `COCC(O)CO` (configuration not stated), the Potency entry in test [1], in test [2], in test [3], in [4], in test [5] and in test [6] was “inactive” in each case. Besides, the Potency result in test [7], in test [8], in test [9] and in [10] was “inactive” in each case.

As to `O=C(O)C(Cc1cc(I)c(O)c(I)c1)c1ccccc1` (configuration not stated), the Potency result in [1], in test [2], in test [3], in test [4], in [5] and in test [6] was “inactive” in each case. The Potency entry in test [7], in test [8], in test [9] and in test [10] was “inactive” throughout.

As for `CCCCC(CC)CNCC(CC)CCCC` (configuration not stated), the Potency result in test [1], in test [2], in [3], in test [4], in test [5] and in test [6] was “inactive” throughout. Also, the Potency entry in test [7], in test [8] and in test [9] was “inactive” each time.

In the case of `CCNC(=O)N1CCN(CCCC(c2ccc(F)cc2)c2ccc(F)cc2)CC1`, the Potency entry in test [1], in test [2], in [3], in [5], in test [6] and in test [9] was “inactive” throughout. Also, the Potency result in test [10] is “inactive”. The Potency in test [4] was 21.3 µM (active); in test [7], 16.9 µM (active); in [8], 16.9 µM (active).

For `OC(CCCN1CCCCC1)(c1ccccc1)c1ccccc1`, the Potency entry in test [1], in [2], in test [3], in [4], in [5] and in [6] was “inactive” in each case. Further, the Potency entry in test [7], in test [8], in test [9] and in test [10] was “inactive” each time.

Regarding `COCCOC`, the Potency result in [1], in test [2], in [3], in [4], in test [5] and in test [6] was “inactive” each time. The Potency result in [9] was “inactive”. In addition, the Potency in test [7] was 0.74 µM (active).

In the case of `C[N+]1(C)CCC(=C(c2ccccc2)c2ccccc2)CC1`, the Potency result in test [1], in test [2], in test [3], in test [4], in test [5] and in [6] was “inactive” throughout. Besides, the Potency entry in test [7], in test [9] and in test [10] was “inactive” each time.

As to `C=CC(=O)NCOCC(C)C`, the Potency result in test [1], in test [2], in test [3], in test [4], in [5] and in test [6] was “inactive” each time. Further, the Potency entry in [7], in [9] and in [10] was “inactive” throughout.

Consider `Cc1oc(C)c(C(=O)Nc2ccccc2)c1C`, for which the Potency entry in [1], in test [2], in [3], in test [4], in [5] and in test [6] was “inactive” in each case. The Potency result in test [9] and in test [10] was “inactive” throughout. In test [7], the Potency is 34.7 µM (active).

As for `CCCOC(=O)c1ccc(N)cc1`, the Potency entry in test [1], in [2], in test [3], in [4], in test [5] and in test [6] was “inactive” each time. Moreover, the Potency result in [7], in test [8], in test [9] and in test [10] was “inactive” in each case.

As for `C[Si]1(C)O[Si](C)(C)O[Si](C)(C)O1`, the Potency entry in test [1], in test [2], in test [3], in test [4], in [5] and in test [6] was “inactive” in each case. Further, the Potency result in test [7], in [9] and in test [10] was “inactive” throughout.

In the case of `Cn1c(=O)c2c(ncn2CC(=O)O)n(C)c1=O`, the Potency result in test [1], in test [2], in test [3], in test [4], in [5] and in [6] was “inactive” each time. For the same compound, the Potency result in test [7], in test [8], in [9] and in [10] was “inactive” each time.

On to `CC1(C)C(=O)N(Br)C(=O)N1Cl`, for which the Potency entry in test [1], in [2], in test [3], in test [4], in [5] and in test [6] was “inactive” in each case. Also, the Potency result in [7], in test [9] and in test [10] was “inactive” throughout.

For the compound `CC1C2CC(CC2C2CCCC(O)C2)C1(C)C` (configuration not stated), the Potency result in test [1], in [3], in [6], in test [7] and in test [10] was “inactive” each time. For the same compound, the Potency is 49 µM (active) in test [2], 43.6 µM (active) in [4], 43.6 µM (active) in test [5] and 49 µM (active) in [9].
